Experimental data reported in the OligoGym collection.

The sequences below were run against DNASE2B (assay: pooled miR-30 sensor sort-seq; sequence = guide strand). Details: shRNA.
Also: reference of the scale not given here.

| Sequence | sensor-assay potency score (higher = more potent) |
| --- | --- |
| TTTTATATTGTAGACATGGTAA | -1.07 |
| TTGGTGTGTCCATACTTTCTGC | -0.698 |
| TATAGCTGTTGTAATGTCCTTC | 0.757 |
| TTTAATTGCTTTTATATTGTAG | -0.233 |
| TAGGTCTCCAATACATGTCCAG | -0.704 |
| TTGTATATTAGATAGGCTGTGT | 0.0611 |
| ATAATCATAGCCTTCTTCCGGA | 0.631 |
| TACTCTTAGAGGCATATGCTTC | -0.938 |
| TAACAAGTGTGTCTTCAGCCGT | -0.785 |
| TTGAACTCTGTTCCACAGCAGT | -0.963 |
| TCTAGTTGTAGAGTCTAGGTAC | 0.705 |
| TTCTGTTAACAAGTGTGTCTTC | -0.13 |

What follows are sequences tested against DNMT3L in the same assay as above. Details: shRNA.

| Sequence | sensor-assay potency score (higher = more potent) |
| --- | --- |
| TTGGTACCCGTCATCGTCGTAC | -0.554 |
| TATGCAATAAGATCTCTGCCTG | -0.0706 |
| TGAACCTGGAGACTTCCGCAGC | -0.928 |
| TTGAAATATTCTCTTAGGGGGA | -0.387 |
| AATACTTGAAATATTCTCTTAG | 0.0137 |
| TGGAACTGGAACAGGTACCAGC | -1.35 |
| TATATTTCGCTGGTTAGCCTTG | -0.491 |
| TTCTGTTGAAAAATACTTGAAA | -0.77 |
| AACTGGAACAGGTACCAGCTGG | -0.764 |
| TGTGACATCAACCACATGCTTC | -0.297 |
